In the supplement of paper PMC9694430:
Several values for one entry are separate records, joined by “and”; a condition that tells them apart may be missing. Identical values can stand only once. Counter-ions that a name gives are not always drawn.

system: LOC_OS01G57100-cb003; assay: thermal shift delta Tm vs DMSO control; higher = stronger stabilization (binding); details: 12.5 µM; protein concentration 2 µM
Method in brief: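 Rice kinase domain constructs, made in E. coli and purified, were placed in 96-well plates at 2 μM in 19.5 μl of 100 mM potassium phosphate pH 7.5, 150 mM NaCl, 10% glycerol and 5 × SYPRO Orange, with compound in DMSO. A temperature ramp from 25°C to 95°C at 0.05°C/s was used for differential scanning fluorimetry. The melting temperature shift is a triplicate mean compared with DMSO-only protein, derived from Boltzmann fits.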
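Also: purified Escherichia coli-expressed rice kinase domain construct.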

Compound | thermal shift delta Tm
C[C@H](CN(C)C)Oc1nc(Nc2cc3cccc(Cl)c3cn2)cnc1C#N | 0.95 °C
CN1c2ccccc2C(=O)Nc2cnc(Nc3ccc(N4CCC(O)CC4)cc3)nc21 | 0.2 °C
CCNc1nc(Nc2cc(F)c(C(=O)N3CCOCC3)cc2OC)ncc1C(F)(F)F | 0.61 °C
COc1cc2ncnc(Nc3ccc(Oc4ccccc4)cc3C)c2cc1OC | 1.05 °C
O=C1NC(=O)/C(=C/c2cccc(C(F)(F)F)c2)S1 | 0.63 °C
COc1ccc(C(=O)Nc2sc3c(c2C(N)=O)CCCC3)cc1OC | 1.3 °C
C#Cc1cccc(Nc2ncnc3cc(OCCOC)c(OCCO)cc23)c1 | 0.15 °C
FC(F)(F)c1ccc(/C=C/c2nc(COc3ccc(CCCCn4ccnn4)cc3)co2)cc1 [Mubritinib (TAK 165)] | 0.83 °C
CNC(=O)Nc1ccc(-c2nc(N3CC4CCC(C3)O4)c3cnn(C4CCC5(CC4)OCCO5)c3n2)cc1 | 2.76 °C
CC(C)(C)NS(=O)(=O)c1cncc(-c2cc(F)c3nc(N)nn3c2)c1 | 1.55 °C
C[C@@H]1CN(CC(=O)Nc2ccc3c(c2)Cc2cccc(-c4cc(=O)cc(N5CCOCC5)o4)c2S3)C[C@H](C)O1 | 1.01 °C
COCCOc1ccc2c(c1)ncn2-c1ccc2cccc(N3CCC(N)CC3)c2n1 | 1.13 °C
Cc1ccc(NC(=O)c2ccc(CN3CCN(C)CC3)cc2)cc1Nc1nc(-c2cccnc2)cs1 [Masitinib (AB1010)] | 0.04 °C
Cn1cc(-c2cnn3c(N)c(Br)c([C@@H]4CCCNC4)nc23)cn1 | -0.78 °C
COc1ccc(-c2cc3c(C)nc(N)nc3n([C@H]3CC[C@H](OCCO)CC3)c2=O)cn1 | 2.79 °C
Cc1ccc(S(=O)(=O)/C=C/C#N)cc1 | 3.66 °C
CCCS(=O)(=O)Nc1ccc(F)c(C(=O)c2c[nH]c3ncc(-c4ccc(Cl)cc4)cc23)c1F [Vemurafenib (PLX4032, RG7204)] | 3.36 °C
C[C@@H](N)c1ccc(C(=O)Nc2ccnc3[nH]ccc23)cc1 | 0.44 °C
O=C(NC1CCNCC1)c1n[nH]cc1NC(=O)c1c(Cl)cccc1Cl | 0.75 °C and 1.2 °C

Compound | thermal shift delta Tm
NCC(=O)Nc1ccc(-n2nc(C(F)(F)F)cc2-c2ccc3c(ccc4ccccc43)c2)cc1 | 0.88 °C
CCn1c(-c2nonc2N)nc2cnc(Oc3cccc(NC(=O)c4ccc(OCCN5CCOCC5)cc4)c3)cc21 | 0.1 °C
COc1cc2c3cc1Oc1c(OC)c(OC)cc4c1[C@@H](Cc1ccc(O)c(c1)Oc1ccc(cc1)C[C@@H]3N(C)CC2)N(C)CC4 [Berbamine (dihydrochloride)] | 1.3 °C
COc1cc2ncc(-c3ccccc3)nc2cc1OC [Tyrphostin AG 1296] | 0.4 °C
C[C@H]1CNCCCN1S(=O)(=O)c1cccc2cncc(F)c12 [Ripasudil (K-115) hydrochloride dihydrate] | 0.7 °C
N#Cc1c(NC(=O)c2cccc3ccccc23)sc2c1CCCC2 [JNK Inhibitor IX] | 1.35 °C
CC(C)N(CCC(=O)c1ccc2ccccc2c1)Cc1ccccc1 | 1.6 °C
COC(=O)c1ccc2c(c1)NC(=O)/C2=C(\Nc1ccc(N(C)C(=O)CN2CCN(C)CC2)cc1)c1ccccc1 [Nintedanib (BIBF 1120)] | 0.08 °C
Nc1ccc(-c2ccc3ncc4ccc(=O)n(-c5cccc(C(F)(F)F)c5)c4c3c2)cn1 [Torin 2] | 0.64 °C
COc1ccc2c(Oc3ccc(NC(=O)c4c(C)n(CC(C)(C)O)n(-c5ccccc5)c4=O)nc3)ccnc2c1 | 1.79 °C
COc1ncc(-c2ccc3nccc(-c4ccnnc4)c3c2)cc1NS(=O)(=O)c1ccc(F)cc1F | 2.01 °C
Cc1c[nH]c(/C=C2\C(=O)Nc3ccccc32)c1CCC(=O)O | 0.49 °C
Cc1cc(Nc2cc(Cl)nc(Oc3ccc([N+](=O)[O-])cc3)n2)n[nH]1 [Autophinib] | 1.52 °C
O=C(c1ccc(/C=C/c2n[nH]c3ccccc23)cc1)N1CCNCC1 | 1.7 °C
COc1ccc(CNC(=O)Nc2ncc([N+](=O)[O-])s2)cc1 | 1.87 °C
Cc1cc2c(F)c(Oc3ncnn4cc(OC[C@@H](C)O)c(C)c34)ccc2[nH]1 | 0.81 °C
C=CC(=O)Nc1cccc(Oc2nc(Nc3ccc(N4CCN(C)CC4)cc3)nc3ccsc23)c1 | 2.41 °C
O=c1cc(N2CCOCC2)oc2c(-c3ccc4c(c3)OCCO4)csc12 | 0.23 °C
c1nc2c(NC3CCCCC3)nc(Nc3ccc(N4CCOCC4)cc3)nc2[nH]1 [Reversine] | 0.27 °C
